System: Plasmodium falciparum NF54
Test: growth inhibition relative to untreated control; higher = more inhibition
Conditions: 72 h
How it was run: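 Ring-stage P. falciparum NF54 parasites at 1% hematocrit and 1% parasitemia were dispensed at 100 μL/well into dark 96-well half-area plates and given a single dose of test compound at 5 μM or 1 μM for 72 h at 37 °C. Incubation took place in minimal RPMI, either alone or supplemented with the chorismate end-products folate (2.2 μM), pABA (7.3 μM), pHBA (7.3 μM), tyrosine (111 μM), phenylalanine (90 μM) and tryptophan. Growth inhibition was determined with SYBR Green relative to untreated wells, using uninfected erythrocytes for background.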

[1] = 1 µM, MM + chorismate end-products (CM screening medium)
[2] = 5 µM, MM + chorismate end-products (CM screening medium)

| Structure (SMILES) | growth inhibition [1] [%] | growth inhibition (1 µM, minimal medium (MM)) [%] | growth inhibition [2] [%] | growth inhibition (5 µM, minimal medium (MM)) [%] |
| --- | --- | --- | --- | --- |
| NS(=O)(=O)c1cccc(-c2ccc3ncc(N4CCOCC4)nc3c2)c1 | 47 | 71 | > 100 | 88.7 |
| O=C(COc1cccc(F)c1)Nc1nc(-c2ccccn2)cs1 | < 0 | 2.24 | < 0 | < 0 |
| Cc1nc(-c2cccc(NCc3ccccc3)c2)[nH]c1C | 63.5 | 35.9 | 93.4 | 94.7 |
| Cc1ccc2c(c1C)NC(=O)C21NN=C(c2ccccc2)S1 (configuration not stated) | 95.4 | 89.4 | 98.3 | 89.8 |
| CNCCC(Oc1ccc(C(F)(F)F)cc1)c1ccccc1 (configuration not stated) | 10.2 | < 0 | < 0 | 2.19 |
| CCCNC(=O)N1CCC2(CC1)CC(=O)c1cc(C)ccc1O2 | 72.5 | 76.5 | 86.4 | 84.9 |
| CCn1cnc2c(Nc3cc(F)cc(F)c3)nc(C#N)nc21 | 36.4 | < 0 | 40.3 | < 0 |
| COc1ccc(CN2CCOc3ccc(C(C)(O)CN(C)C)cc3C2)cc1C (configuration not stated) | 78.6 | 75 | 66.7 | 21.7 |
| COc1ccc(Oc2ccc([C@@H](C)N(C)c3ncc4c(N)nc(N)nc4n3)cc2)cc1 | 13.7 | < 0 | > 100 | 89.1 |
| COc1ccc(Nc2ccccc2NC(=O)c2ccc(O)nc2)cc1 | 12.7 | < 0 | < 0 | < 0 |
| O=C(NCCc1c[nH]c2ccccc12)c1cc2ccccc2oc1=O | 20.7 | 2.31 | < 0 | < 0 |
| CC1=Nc2ccc(Cl)cc2C(c2ccccc2)N1CCNC(=O)CN(C)C (configuration not stated) | 49 | 19 | > 100 | 89.7 |
| COc1ccc(-c2cnc3ccc(N4CCCC4)nn23)cc1OC | 79.9 | 78 | 96.8 | 82.4 |
| Cc1cc(OCC(=O)Nc2ccc(C(C)C)cc2)n(C)c(=O)c1C#N | 18.1 | 33 | 18.4 | 21 |
| CNc1cc(C)nc(C2CN(C(=O)c3n[nH]c4ccccc34)CCO2)c1 (configuration not stated) | 16.4 | 10.7 | 41.7 | 21.7 |
| O=C(c1ccc(NCCO)cc1)C1C[C@H]1c1ccc(Cl)cc1 (some centres not stated) | 71 | 98.1 | 91.8 | 89 |
| CC(=O)NCC1CN(c2ccc(-c3ccc(CNCc4cn[nH]n4)cc3)c(F)c2)C(=O)O1 (configuration not stated) | 4.9 | < 0 | 34.6 | < 0 |

| Structure (SMILES) | growth inhibition [1] [%] | growth inhibition (1 µM, minimal medium (MM)) [%] | growth inhibition [2] [%] | growth inhibition (5 µM, minimal medium (MM)) [%] |
| --- | --- | --- | --- | --- |
| Cc1[nH]c2ccccc2c1C(c1cccs1)N1CCN(C)CC1 (configuration not stated) | 11.9 | 21.1 | 9.09 | 19.7 |
| COc1ccc(-c2cncc3ccc(C(=O)NCCCn4ccnc4)nc23)cc1 | 22.9 | 72 | 84.4 | 92.4 |
| COc1ccc2nc(C)cc(OCC(=O)NCc3ccccc3)c2c1 | 25.1 | 2.13 | 21.9 | 2.43 |
| CC(Oc1ccccc1)C(=O)Nc1nc(-c2ccccn2)cs1 (configuration not stated) | < 0 | 38.4 | 68.6 | 38.2 |
| O=C(Nc1cccc(Cl)c1)c1cnc(N2CCN(c3ccncc3)CC2)c(Cl)c1 | 90.3 | > 100 | 99.9 | 87.9 |
| c1coc(CNc2nc(N3CCCCC3)nc3ccccc23)c1 | 68.6 | 35.7 | 67.2 | 67.2 |
| O=C(CN1CCOCC1)Nc1ccc2ncnc(Nc3ccc(OCc4cccc(F)c4)c(Cl)c3)c2c1 | 2.86 | 9.8 | 94.7 | 91.9 |
| CNC(=O)C1Cc2c([nH]c3cc(Cl)ccc23)C2(CCN(CCc3ccccc3)CC2)N1 (configuration not stated) | 87 | > 100 | 92.8 | 94.4 |
| CCC(NC(=O)c1ccccc1NC(=O)c1ccc(C)cc1)C(=O)OC (configuration not stated) | 97.3 | 96.2 | 97.1 | 91.3 |
| COc1nc2ccc(Br)cc2cc1[C@@H](c1ccccc1)[C@@](O)(CCN(C)C)c1cccc2ccccc12 | 73.2 | 77.4 | 99.4 | 88.2 |
| C[C@H]1c2cccc(O)c2C(=O)C2=C(O)[C@]3(O)C(=O)C(C(N)=O)=C(O)[C@@H](N(C)C)[C@@H]3[C@@H](O)[C@@H]21 | 50.6 | 50.7 | 41 | < 0 |
| c1ccc(Oc2ccc(-c3cc(N4CCOCC4)[nH]n3)cc2)cc1 | > 100 | < 0 | 7.27 | < 0 |
| Clc1ccc(CN2CCN(C3=NCCN3)CC2)cc1Cl | < 0 | < 0 | 48.8 | 10 |
| c1ccc(-c2[nH]c3ccccc3c2C(c2ccccn2)N2CCCC2)cc1 (configuration not stated) | 3.66 | 5.9 | 43.6 | < 0 |
| CCOc1ccc2cc(-c3nn(CC4CCN(C)CC4)c4ncnc(N)c34)ccc2c1 | 39.8 | 15.5 | 51.2 | 16.8 |
| CC(C)c1ncc(-c2ccncc2)c([C@H]2CC[C@H](CNC(=O)c3cccnc3)CC2)n1 | 77.1 | 76 | 92.5 | 92 |

Reference: the supplement of paper PMC6763611
